TLR9-MyD88 block: blocks human TLR9 binding to MyD88. Q9NR96+Q99836. CHO BLA complementation TLR9-MyD88, CCF4 FRET ratio. inhibition, % at 4.98 µM. 340,000 tested, 0.21% active. AID 504734;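 active means inhibition above the mean over all tested compounds plus 3 SD, cut at about 21% in these data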
Target sequence (Q99836 whole entry, looked up): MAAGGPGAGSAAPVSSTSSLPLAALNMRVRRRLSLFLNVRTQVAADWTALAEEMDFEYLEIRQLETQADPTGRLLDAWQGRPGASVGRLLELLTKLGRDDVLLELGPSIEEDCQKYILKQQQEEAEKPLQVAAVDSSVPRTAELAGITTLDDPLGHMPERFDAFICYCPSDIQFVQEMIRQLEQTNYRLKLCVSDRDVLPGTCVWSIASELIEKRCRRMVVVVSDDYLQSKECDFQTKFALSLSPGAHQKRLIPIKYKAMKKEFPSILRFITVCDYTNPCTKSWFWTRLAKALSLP
Target sequence (Q9NR96 whole entry, looked up): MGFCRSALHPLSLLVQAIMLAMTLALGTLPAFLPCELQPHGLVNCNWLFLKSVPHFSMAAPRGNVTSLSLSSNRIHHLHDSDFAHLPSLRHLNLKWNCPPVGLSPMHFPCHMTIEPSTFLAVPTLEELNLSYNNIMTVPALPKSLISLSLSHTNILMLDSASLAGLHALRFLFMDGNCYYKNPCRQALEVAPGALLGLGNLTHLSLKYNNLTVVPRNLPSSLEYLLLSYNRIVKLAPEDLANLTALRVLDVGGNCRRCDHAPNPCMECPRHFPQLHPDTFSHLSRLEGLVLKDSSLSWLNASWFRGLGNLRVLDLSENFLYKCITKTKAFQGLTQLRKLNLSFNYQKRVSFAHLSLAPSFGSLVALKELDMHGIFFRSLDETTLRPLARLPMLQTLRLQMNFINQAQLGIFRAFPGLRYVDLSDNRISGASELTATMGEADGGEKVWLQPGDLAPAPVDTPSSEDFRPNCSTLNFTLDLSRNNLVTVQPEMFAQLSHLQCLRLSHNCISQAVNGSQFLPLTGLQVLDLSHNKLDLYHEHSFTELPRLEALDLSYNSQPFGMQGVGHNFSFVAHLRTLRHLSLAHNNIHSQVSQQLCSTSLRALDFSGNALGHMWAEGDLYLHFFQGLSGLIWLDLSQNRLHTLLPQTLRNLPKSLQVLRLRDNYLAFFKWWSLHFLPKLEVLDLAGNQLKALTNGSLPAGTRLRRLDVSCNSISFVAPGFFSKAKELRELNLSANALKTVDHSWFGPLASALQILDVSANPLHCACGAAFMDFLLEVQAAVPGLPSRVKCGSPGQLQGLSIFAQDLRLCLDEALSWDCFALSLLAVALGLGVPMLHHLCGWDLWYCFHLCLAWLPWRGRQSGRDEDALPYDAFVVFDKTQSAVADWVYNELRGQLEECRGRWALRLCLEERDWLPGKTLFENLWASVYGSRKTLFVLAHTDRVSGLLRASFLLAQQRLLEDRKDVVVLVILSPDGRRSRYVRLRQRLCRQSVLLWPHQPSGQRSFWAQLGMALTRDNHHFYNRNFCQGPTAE
NOD2-RIPK2 inh: blocks binding of human NOD2 to RIPK2; O43353; inhibition, % at 4.98 µM; 360,000 tested, 0.38% active; CHO BLA complementation NOD2-RIPK2, CCF4 ratio; in the data active means inhibition above about 21%
TLR4-MyD88 BLA: TLR4-MyD88 interaction inhibition in cells | O00206+Q99836 | HeLa CL3-4 TLR4/MyD88 BLA complementation, FRET ratio | inhibition, % at 8.4 µM | 200,000 tested, 0.18% active | AID 861; in the data active means inhibition above about 25%
Myeloid diff 2: compounds promoting myeloid differentiation | ER-HoxA9 myeloid progenitors, lysozyme-GFP differentiation, flow cytometry | calls only at 10 µM | 360,000 tested, 1% active;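 active means normalized GFP-positive differentiation at or above the plate's own cutoff, the solvent-only control mean plus 3 SD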;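 further: cells exposed to compound for four days before flow analysis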
Of the large screens only hits and unclear results are named; the others gave an inactive call. In the library only some 1.5% were active in any assay of this set; here they are far more common.

Cc1ccc(/C(=N/Nc2ncnc3ccccc23)C(=O)O)cc1	none (no result: TLR4-MyD88 BLA)
C(=NN=Cc1c[nH]c2ccccc12)c1c[nH]c2ccccc12	none (no result: TLR4-MyD88 BLA)
COCCNC(=O)C1(C)CCCN(CCS(=O)(=O)c2ccc(C)cc2)C1 (stereo not given)	none (no result: TLR9-MyD88 block, TLR4-MyD88 BLA)
Cc1ccnn1CC(=O)N/N=C/c1ccc([N+](=O)[O-])s1	Myeloid diff 2 active (no result: TLR4-MyD88 BLA)
CC1Nc2ncnc(N3CCc4ccccc4C3)c2N(Cc2ccc(Cl)cc2)C1=O (stereo not given)	none (no result: TLR4-MyD88 BLA)
C=CCN1C(=O)/C(=C/C=C2/N(CC)c3ccc(S(=O)(=O)N(C)C)cc3N2CC)SC1=S	Myeloid diff 2 active
Cc1ccc(Oc2cc([N+](=O)[O-])cc3c2C(=O)Nc2ccccc2O3)cc1	Myeloid diff 2 active
CCCN1C(=O)/C(=C/C=C2\N(CC)c3ccccc3C2(C)C)SC1=S	Myeloid diff 2 active
CCCNCc1cc(OC)c(OCCC)cc1Cl	Myeloid diff 2 active
Cc1nn(-c2ccccc2)c(C)c1NC(=O)COc1ccc2ccccc2c1	NOD2-RIPK2 inh 49
CC(=O)N1N=C(c2ccco2)CC1c1cc2cc(C)ccc2nc1Cl (stereo not given)	Myeloid diff 2 active (no result: TLR9-MyD88 block, TLR4-MyD88 BLA)
Cn1nc(-c2ccccc2)c(C(O)c2ccc(Cl)cc2)c1Cl (stereo not given)	none
Cc1ccccc1NC(=O)COC(=O)c1ccc(S(=O)(=O)N2CCCC2)cc1	Myeloid diff 2 active (no result: TLR4-MyD88 BLA)
COc1ccc(NS(=O)(=O)c2cc(N/C(=N\S(=O)(=O)c3ccccc3)c3ccc(F)cc3)ccc2Cl)cc1	Myeloid diff 2 active
Cc1ccc2nc(N3CC(=O)Nc4ccccc43)nc(-c3ccccc3)c2c1	Myeloid diff 2 active
O=C(CCCSc1nc2ccccc2[nH]1)Nc1nnc(-c2ccccc2)o1	Myeloid diff 2 active
O=C(N1CCN(c2ccccc2)CC1)C1(S(=O)(=O)c2ccc(Cl)cc2)CC1	Myeloid diff 2 active (no result: TLR4-MyD88 BLA)
O=C(C1CCC(CNc2nc(=S)[nH]c3ccccc23)CC1)N1CCN(c2ccccn2)CC1 (stereo not given)	Myeloid diff 2 active
O=[N+]([O-])c1cc(C2Nc3cccc4cccc(c34)N2)ccc1Cl	Myeloid diff 2 active
Cc1c(C(=O)Nc2ccc(S(N)(=O)=O)cc2)oc2ccc(Cl)cc12	none
COc1ccc(F)cc1C(=O)C1CCCN(C(=O)C2=C(C)OCCO2)C1 (stereo not given)	Myeloid diff 2 active
Cc1ccc(S(=O)(=O)N2C[C@H]3C(=O)C[C@@H](c4cccs4)N(S(=O)(=O)c4ccc(C)cc4)[C@H]3C[C@H]2c2ccccc2)cc1	none (no result: TLR9-MyD88 block, TLR4-MyD88 BLA)
O=C(CCC(=O)c1cccs1)c1cccs1	Myeloid diff 2 active
O=C(NC1CCCCC1)c1nc(-c2c(F)cccc2F)oc1-c1ccccc1	none (no result: TLR9-MyD88 block, TLR4-MyD88 BLA)
COc1ccc(N(CC(=O)Nc2ccccc2OC)S(=O)(=O)c2ccc(NC(C)=O)cc2)cc1	Myeloid diff 2 active (no result: TLR4-MyD88 BLA)
Nc1ccccc1Nc1cc(-c2ccccc2)nn1-c1ccccc1	Myeloid diff 2 active
CC1CCN(S(=O)(=O)c2cc(C(=O)N3CCN(c4ccccc4)CC3)ccc2Br)CC1	none (no result: TLR4-MyD88 BLA)
CCCCCCCCN1C(=O)[C@H](CC(=O)N2CCN(C(=O)OCC)CC2)C[C@@]2(C(=O)OC)CCCCC=C12	none (no result: TLR9-MyD88 block, TLR4-MyD88 BLA)
COc1ccc(Cn2cc(CN3CC(N4CCN(Cc5ccccc5F)CC4)CS3(=O)=O)nn2)cc1 (stereo not given)	none (no result: TLR9-MyD88 block, TLR4-MyD88 BLA)
O=C(Cn1cnnn1)OCC(=O)c1ccc(Cl)s1	Myeloid diff 2 active
CC1(c2ccc([N+](=O)[O-])cc2)NC(=O)N(CC(=O)Nc2ccc(N3CCCCC3)cc2)C1=O (stereo not given)	Myeloid diff 2 active (no result: TLR4-MyD88 BLA)
CCOC(=O)C1=C(Cc2ccc(F)cc2)C(=O)c2ccccc2C1=O	NOD2-RIPK2 inh 30.4, Myeloid diff 2 active
Cc1ccc([C@H]2C(C(=O)O)=CCN2S(=O)(=O)c2ccc(C)cc2)cc1	none (no result: TLR9-MyD88 block, TLR4-MyD88 BLA)
COc1cc(C#Cc2c(-c3cncn3C)n(C)c3ccc(-c4ccc(OC)nc4)cc23)cc(OC)c1	none (no result: TLR4-MyD88 BLA)
O=C(CN1CCOCC1)NCC12CC3CC(CC(C3)C1)C2	Myeloid diff 2 active
C=CCNC(=O)C1CCC(CNc2nc(=S)[nH]c3ccccc23)CC1 (stereo not given)	none (no result: TLR4-MyD88 BLA)
CCN(CC)CCC12CC(C)OC1=Nc1ccccc1NC2=O (stereo not given)	none (no result: TLR9-MyD88 block, TLR4-MyD88 BLA)
CCOc1ccccc1OCCCCCc1c(C)n[nH]c1C	Myeloid diff 2 active
NS(=O)(=O)c1ccc(NC(=O)CN2CCc3ccccc32)cc1	none (no result: TLR4-MyD88 BLA)
COc1cc(/C=C2\SC(=S)N(NC(=O)c3ccncc3)C2=O)ccc1O	none (no result: TLR4-MyD88 BLA)
CC(=O)NC(c1cccc(F)c1)c1nc(-c2ccoc2)cs1 (stereo not given)	none (no result: TLR9-MyD88 block, TLR4-MyD88 BLA)
CCOC(=O)CC1C(=O)NCCN1S(=O)(=O)c1ccc(F)cc1 (stereo not given)	none
COc1ccc(NC(=O)CSc2n[nH]c(-c3ccco3)n2)cc1	Myeloid diff 2 active
